{"source": "PubChem BioAssay AID463195", "about": "(Sanford-Burnham Center for Chemical Genomics, 2010)", "note": "About 4,600 (1.4%) of roughly 330,000 compounds were called active. This excerpt belongs to a sample that is enriched for actives. Values without a mark were called inactive.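 The calls were made as follows: active = inhibition of 40% or more at the single tested concentration; inactive = the rest.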"}
{"experiment": "wild-type TIM10 yeast growth inhibition – luminescence, uHTS, counter-screen for tim10-1 yeast inhibitor project, primary screen (AID 463195);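 also: wild-type TIM10 isogenic control strain grown at permissive 25 °C; 0% = DMSO yeast wells and 100% = minimal medium wells without yeast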", "conditions": "S. cerevisiae TIM10 strain growth, BacTiter-Glo luminescence, 24 h; at 10 µM; active compounds read high"}
{"compound": "O=C(/C=C/c1ccc(N2CCOCC2)cc1)c1ccccc1", "inhibition": "39.5%"}
{"compound": "CNS(=O)(=O)c1ccc(NC(=O)C2CC(=O)N(c3ccc(Cl)cc3)C2)cc1", "note": "(stereo unspecified)", "inhibition": "-1.17%"}
{"compound": "COC(=O)c1c(NC(=O)COc2ccc(Cl)cc2Cl)sc2c1CC(C)(C)NC2(C)C", "inhibition": "41.3% (active)"}
{"compound": "O=C(Nc1ccc(Cl)c(Cl)c1)N1CC=C(c2ccccc2)CC1", "inhibition": "48.1% (active)"}
{"compound": "CCc1ccc(CN2C(=O)c3ccccc3C2C(=O)NCC2CCCO2)cc1", "note": "(stereo unspecified)", "inhibition": "-1.35%"}
{"compound": "Nc1ncnc2c1ncn2[C@@H]1O[C@H](CNS(=O)(=O)c2ccc(-c3ccno3)s2)[C@@H](O)[C@H]1O", "inhibition": "-1.72%"}
{"compound": "C/C=N/NC(=O)CCCC(=O)N/N=C/C", "inhibition": "19.2%"}
{"compound": "CSc1ccc(CN(C)CC(=O)NCc2ccc(F)cc2)cc1", "inhibition": "-1.15%"}
{"compound": "CCn1nnc(NC(=O)c2cc(Cl)c(OC)c(Cl)c2)n1", "inhibition": "-27.2%"}
{"compound": "COc1ccc2c(c1)c(C(=O)N/N=C/c1cccs1)c(C)n2C", "inhibition": "24%"}
{"compound": "Cc1ccc(NNC(=O)c2c(F)cccc2Cl)cc1Cl", "inhibition": "11.3%"}
{"compound": "COc1ccc(NC(=S)NCC2CCN(c3ccc(OC)cc3)C2)cc1", "note": "(stereo unspecified)", "inhibition": "48% (active)"}
{"compound": "O=C(/C=C/c1c(F)cccc1Cl)Nc1nn[nH]n1", "inhibition": "0.073%"}
{"compound": "O=[N+]([O-])c1ccc(C=Nc2ccc(Cl)cc2Cl)s1", "inhibition": "71.2% (active)"}
{"compound": "CCCCCC(=O)Nc1ccc(-c2cn3cccnc3n2)cc1", "inhibition": "33.6%"}
{"compound": "O=c1oc2ccccc2c(NC2CCCCC2)c1NS(=O)(=O)c1ccc(Cl)cc1", "inhibition": "21.4%"}
{"compound": "O=[N+]([O-])c1cccc2ncccc12", "inhibition": "-18%"}
{"compound": "CC(C)NS(=O)(=O)c1ccc(CCC(=O)N2CCOCC2)cc1", "inhibition": "-1.05%"}
{"compound": "CC(C)(C)C(=O)c1cnc(Nc2ccccc2)s1", "inhibition": "45.4% (active)"}
{"compound": "Cc1ccc2nc(Nc3ncc4c(n3)CC(C)(C)CC4=O)nc(C)c2c1", "inhibition": "5.07%"}
{"compound": "CCOC(=O)c1[nH]c2c(c1-c1ccccc1)C(=O)CC(c1ccc(Cl)cc1)C2", "note": "(stereo unspecified)", "inhibition": "3.98%"}
{"compound": "CCOC(=O)NC(=O)/C(C#N)=C\\c1ccccc1", "inhibition": "15.6%"}
{"compound": "O=C(CCNC(=O)c1ccc(Br)cc1)Nc1cccc(S(=O)(=O)N2CCCCC2)c1", "inhibition": "-7.56%"}
{"compound": "COCCNC(=O)COc1ccc(N(C)S(=O)(=O)c2ccc3ccccc3c2)cc1", "inhibition": "20.2%"}
{"compound": "CSCCC(NS(=O)(=O)/C=C/c1ccccc1)C(=O)N1CCC(C)CC1", "note": "(stereo unspecified)", "inhibition": "43.1% (active)"}
{"compound": "Cc1cccc(C)c1NC(=O)CCCSc1nnc(-c2ccco2)n1-c1ccccc1", "inhibition": "7.48%"}
